# Reference: PubChem BioAssay (Tox21)
# Activity calls are given as the source filed them. Entries that show only a call come without a potency. Calls follow the shape of the dose curve; as a rule, active = well fitted cell-killing curve with a large enough effect in the repeat runs; inconclusive = weak or mixed curves, or effect the other way; inactive = flat fitted curve, though single readings scatter.
# Assay: qHTS assay to identify small molecule HDAC inhibitors - cell viability counter screen (AID 1259365); also: nearly all actives have a fitted effect of over 50% in size
# Conditions: HCT-116 viability, CellTiter-Glo ATP luminescence, 2 h; series mostly up to 92.4 µM
# Description: U.S. Tox21 Program National Center for Advancing Translational Sciences [NCATS] NIH Chemical Genomics Center [NCGC] U.S. Environmental Protection Agency [EPA] National Institutes of Environmental Health Sciences [NIEHS] National Toxicology Program [NTP] U.S. Food and Drug Administration [FDA] Tox21 Assay Overview: Histone deacetylases (HDACs) are a group of epigenetic enzymes that regulate gene expression by histone deacetylation. HDACs are capable of introducing epigenetic modifications and such aberrations contribute to the onset and progression of several human diseases, thus making HDACs a popular therapeutic target. For identifying endogenous class I/II HDAC inhibitors a homogenous, luminogenic HDAC I/II cell based assay was used to measure the relative activity of class I and II HDACs from cells. Wild type HCT-116 cells were used to screen Tox21 compound libraries for identifying class I/II HDAC inhibitors.
# Tox21 Assay Protocol Summary: HCT-116 cells were dispensed at 1,500 per well in 5uL of culture medium into white solid bottom 1536-well plates (Greiner Bio-One, Monroe, NC) using a Multidrop Combi (Thermo Scientific, Waltham, MA) dispenser. The assay plates were incubated at 37 C and 5% CO2 for an overnight, and then 23nL of compounds dissolved in DMSO and positive control were transferred using a Pintool station (Wako, San Diego, CA). The assay plates were incubated at 37C and 5% CO2 for 2hr. After compound treatment, 4uL of CellTiter-Glo reagent (Promega Corporation, Madison, WI) was added to each well of the assay plates using Flying Reagent Dispenser (FRD, Aurora Discovery, San Diego, CA) and incubated the assay plates at room temperature for 30min. The luminescence signal was quantified using a ViewLux plate reader (Perkin Elmer, Shelton, CT).
# Potency is read from the fitted curve at half-maximal effect.
row,Compound,Potency
1,O=c1c2ccccc2c(=O)c2c1cc(Cl)c1[nH]c3c([nH]c12)c(Cl)cc1c(=O)c2ccccc2c(=O)c13,inactive
2,Cc1cc2c3c(c1)C(c1ccccc1)=N[C@@H](NC(=O)c1ccncc1)C(=O)N3CC2,inactive
3,Oc1cc(Cl)c(Cl)c(Cl)c1Cl,inactive
4,CCC(C)Br (stereo not given),inactive
5,CC(=O)[O-].CC(=O)[O-].CC(=O)[O-].[Cr+3],inactive
6,CC(C)Br,inactive
7,CCOC(=O)Cc1ccccc1,inactive
8,CCC[CH2][Sn]([CH2]CCC)([O]C(C)=O)[O]C(C)=O,inactive
9,COc1ccc2c3c1O[C@H]1[C@H](O)CC[C@H]4[C@@H](C2)N(C)CC[C@@]341,inactive
10,O.O.O.O.O.O.O.O=S(=O)([O-])[O-].[Co+2],inactive
11,Nc1nc(N)nc(Cl)n1,inactive
12,CSC(=O)c1c(C(F)F)nc(C(F)(F)F)c(C(=O)SC)c1CC(C)C,inactive
13,CNC(C)(C)Cc1ccccc1,inactive
14,CCc1cccc(C)c1N(C(=O)CCl)[C@@H](C)COC,inactive
15,CC(=O)C(Cl)C(=O)N(C)C (stereo not given),inactive
16,COc1cnc(OC)n2nc(NS(=O)(=O)c3c(OCC(F)F)cccc3C(F)(F)F)nc12,inactive
17,ClC1=C(Cl)[C@]2(Cl)[C@@H]3[C@H]4C[C@H]([C@@H]5O[C@H]45)[C@@H]3[C@@]1(Cl)C2(Cl)Cl,inactive
18,BrCCCBr,inactive
19,C[C@]12C/C(=C/O)C(=O)C[C@@H]1CC[C@@H]1[C@@H]2CC[C@@]2(C)[C@H]1CC[C@]2(C)O,inactive
20,O=C(Cl)c1ccccc1F,inactive

row,Compound,Potency
1,COP(=S)(OC)Oc1nc(Cl)c(Cl)cc1Cl,inactive
2,CCO/N=C(\CC)C1=C(O)CC(c2c(C)cc(C)cc2C)CC1=O (stereo not given),inactive
3,CC(C)=CCN1CC[C@@]2(C)c3cc(O)ccc3C[C@@H]1[C@@H]2C,inactive
4,CCN(CC)Cc1nccn1-c1ccc([N+](=O)[O-])cc1C(=O)c1ccccc1Cl,inactive
5,CCNS(=O)(=O)C(F)(F)C(F)(F)C(F)(F)C(F)(F)C(F)(F)C(F)(F)C(F)(F)C(F)(F)F,inactive
6,CO/N=C(\C(=O)OC)c1ccccc1CO/N=C(\C)c1cccc(C(F)(F)F)c1,inactive
7,CSC(C)(C)/C=N/O,inactive
8,CN1CCc2cc3c(cc2C1O)OCO3 (stereo not given),inactive
9,S=C=Nc1ccccc1,inactive
10,CCOP(=O)(Sc1ccccc1)Sc1ccccc1,inactive
11,OCC(Br)CBr (stereo not given),inactive
12,[F][Sn]([c]1ccccc1)([c]1ccccc1)[c]1ccccc1,inactive
13,ClC(Cl)C(Cl)(Cl)Cl,inactive
14,CCOP(=O)(OCC)Oc1nc(Cl)c(Cl)cc1Cl,inactive
15,CN1[C@@H]2CC[C@H]1CC(O)C2 (stereo not given in full),inactive
16,C=C(C)C(=O)[O][Sn]([CH2]CCC)([CH2]CCC)[CH2]CCC,12.2 µM (active)
17,CC(C)c1c(CN(C)C(C)Cc2ccccc2)n(C)n(-c2ccccc2)c1=O (stereo not given),inactive
18,[O-][Cl+3]([O-])([O-])O,inactive
19,ClC1=C(Cl)[C@]2(Cl)[C@H]3[C@H]([C@@H]4C=C[C@H]3C4)[C@@]1(Cl)C2(Cl)Cl,inactive
20,c1ccc(Nc2ccc(Nc3ccccc3)cc2)cc1,inactive
